Among all 310,000 compounds or so, about 3,900 (1.3%) were called active. The sample holds actives, similar compounds and a random draw of the others, so the mix is not that of the screen.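 Rule for the calls: active = calcium-response B-score plate-corrected more than 3 library SD below zero, starting fluorescence within 5 deviations, no agonist response on first addition; inactive = the rest.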
Each molecule was assayed against Mas-related G-protein coupled receptor member X1 (Homo sapiens) (UniProt Q96LB2) (assay: antagonists of human MrgX1 receptor, primary screen, HEK293 cells, Fluo-4 calcium flux (AID 588676;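 for B-score: peak minus trough fluorescence over baseline after final BAM8-22 challenge near maximal dose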)). Conditions: Fluo-4, BAM8-22 antagonism, at 10 µM; stronger effect = lower value.
Chain of Mas-related G-protein coupled receptor member X1 (Homo sapiens) (Q96LB2 whole entry, looked up): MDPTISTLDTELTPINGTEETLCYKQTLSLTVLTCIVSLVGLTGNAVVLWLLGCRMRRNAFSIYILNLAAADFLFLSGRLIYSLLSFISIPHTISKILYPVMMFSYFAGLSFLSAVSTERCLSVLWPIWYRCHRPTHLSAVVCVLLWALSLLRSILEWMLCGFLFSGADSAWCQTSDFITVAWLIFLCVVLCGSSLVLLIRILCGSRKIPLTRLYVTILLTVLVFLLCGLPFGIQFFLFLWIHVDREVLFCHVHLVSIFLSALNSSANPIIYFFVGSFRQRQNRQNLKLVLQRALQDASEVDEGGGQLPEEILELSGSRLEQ

SMILES	B-score
Cc1ccc2nc(-c3ccc(NC(=O)c4cccnc4)cc3)oc2c1	-5.36 (active)
COc1cccc2sc(N(CCCN(C)C)C(=O)C(c3ccccc3)c3ccccc3)nc12	-7.14 (active)
C=CCn1c(SCC(=O)/C(C#N)=C(\C)N)nc2sc(C)c(C)c2c1=O	inactive
Cc1ccc(-c2nn(C(C)(C)C)c3ncnc(N)c23)cc1	-4.54 (active)
O=C(CSc1nnnn1-c1ccccc1)NCc1ccco1	inactive
CC(=O)C1C(c2cccc(Oc3ccccc3)c2)NC(=O)NC1(O)C(F)(F)F (stereo not drawn)	inactive
CN(CC(=O)NCCN1CCOCC1)S(=O)(=O)c1ccc(F)cc1	inactive
Cc1cccc(NC(=O)COc2ccc(Br)cc2C)n1	inactive
Cc1nn(-c2ccccc2)c2c1C(c1ccc(F)cc1)C(C#N)=C(N)O2 (stereo not drawn)	-13.4 (active)
O=C(Cc1ccccc1)Nc1c(C(=O)N2CCCCCC2)cnn1-c1ccccc1	inactive
Clc1ccc(C=NC23CN4CN(CN(C4)C2)C3)cc1	-6.85 (active)
Cc1cc(=O)n2c3c(cccc13)CCC2	inactive
O=C(NCCCN1CCCC1=O)c1cccc(S(=O)(=O)NCc2ccccc2)c1	inactive
CN(C)S(=O)(=O)c1ccc(N2CCCC2)c(C(=O)Nc2cccc(F)c2)c1	inactive
CCOc1cc(/C=N/NC(=O)c2cc(-c3ccccc3)nc3ccccc23)ccc1O	inactive
O=C1c2cccc3cccc(c23)C(=O)N1c1cccc(O)c1	inactive
CCc1ccc2c(c1)C1(NN=C(c3ccccc3)S1)C(=O)N2 (stereo not drawn)	inactive
CNC(=O)c1[nH]cnc1C(=O)N[C@@H](CC(C)C)C(=O)OC(C)(C)C	inactive
CC1CCN(Cc2nc(-c3ccc(Cl)cc3)no2)CC1	inactive
COC(=O)C1=C(O)/C(=C/c2ccc(OCC(=O)Nc3ccccc3)cc2)N=C1C	inactive
Cc1nc2ccccc2nc(C)c1=NOCc1ccc(Cl)cc1Cl	inactive
COc1ccccc1OCCNc1cc(N2CCOCC2)ccc1[N+](=O)[O-]	inactive

SMILES	B-score
CCCCN(C1CCS(=O)(=O)C1)S(=O)(=O)c1ccc(C(C)C)cc1 (stereo not drawn)	inactive
COc1ccc(C2=NN(C(C)=O)C(c3ccccc3)C2)cc1 (stereo not drawn)	inactive
O=C(CSc1ncccn1)NC(=O)NCc1ccccc1	-6.78 (active)
Fc1ccccc1OCCCCn1cncn1	inactive
Cc1ccccc1OCC(=O)NNC(=O)c1cc(S(=O)(=O)N(C)C)ccc1N1CCCC1	-7.66 (active)
CN(C)N1C(N)=C(C#N)C(c2ccc(Br)cc2)C2=C1CCCC2=O (stereo not drawn)	inactive
Cc1ccc(S(=O)(=O)N2CCN(S(=O)(=O)N3CCOCC3)CC2)cc1	inactive
COc1ccc(-c2noc(C(C)NS(=O)(=O)c3ccc(NC(C)=O)cc3)n2)cc1 (stereo not drawn)	inactive
O=C(NCCc1csc(-c2ccccc2)n1)c1ccccc1F	inactive
O=C(COc1ccccc1)Nc1ccc(C(=O)N2CCCC2)cc1	inactive
CC(CCc1ccccc1)NC(=O)c1cnc(Cl)c(Cl)c1 (stereo not drawn)	inactive
Nc1cc(OC(=O)c2ccccc2Br)nn1S(=O)(=O)c1ccccc1	inactive
COC(=O)c1c(NC(=O)c2c(Cl)cnn2C)sc(C)c1C	-4.74 (active)
Cc1occc1C(=O)NC1CCCN(Cc2ccc(CC(C)C)cc2)C1 (stereo not drawn)	inactive
Cc1cc(C)c(C#N)c(Nc2cccc(Br)c2)n1	inactive
C/C(=N/NC(=O)CC(=O)N/N=C(\C)c1ccc([N+](=O)[O-])cc1)c1ccc([N+](=O)[O-])cc1	inactive
COc1ccc(NC(C(=O)Nc2cccc(C(C)=O)c2)c2ccccc2)cc1 (stereo not drawn)	inactive
O=C(COc1ccc(Cl)cc1)NC(=S)Nc1ccccc1N1CCOCC1	-5.65 (active)
CCOC(=O)Cc1csc(NC(=O)COc2ccc3c(C)cc(=O)oc3c2)n1	inactive
Cc1nc(CNS(=O)(=O)c2ccc(Oc3ccccc3)cc2)cs1	inactive
CCOc1ccccc1C1CC(c2ccccc2)Nc2nc(N)nn21 (stereo not drawn)	inactive
CCCCc1nc2cc(C(=O)N3CCCCC3CCO)ccc2o1 (stereo not drawn)	inactive

SMILES	B-score
CCOC(=O)C1=C(O)CSC1=Nc1cccc(Cl)c1	-5.49 (active)
Nc1nc(NCc2ccccc2)n(-c2ccccc2)n1	inactive
CN1CCN(Cc2c(C(=O)N3CCc4ccccc4C3)nc3ccc(Cl)cn23)CC1	inactive
O=C(CSc1ncccn1)NCCc1ccccc1	inactive
O=C(c1ccc(Cl)cc1)N1N=C(c2ccccn2)CC1(O)C(F)(F)F (stereo not drawn)	inactive
CCCCC1(C(=O)OCC)NC(c2ccc(O)cc2)C2C(=O)N(c3ccccc3)C(=O)C21 (stereo not drawn)	inactive
COc1ccc([N+](=O)[O-])cc1-c1nc2ccccc2nc1-c1ccccc1	inactive
Cc1ccc(NC(=O)CN2CCC3(O)CCCCC3C2c2ccc3c(c2)OCO3)c(C)c1 (stereo not drawn)	inactive
O=C(NN1C(=O)C2CCCCC2C1=O)c1ccco1 (stereo not drawn)	inactive
CCOc1ccc(NC(=O)CSc2nc3c(c(=O)n2-c2ccccc2OC)SCC3)cc1	inactive
Brc1ccc2c(c1)[C@H]1OCC[C@H]1[C@@H](c1cccs1)N2	inactive
COc1ccc(S(=O)(=O)N2CCCC2)c(C)c1C	inactive
O=S(=O)(ON(c1ccccc1)S(=O)(=O)c1ccccc1)c1ccccc1	inactive
O=C(NCC1CCCO1)c1ccccc1-c1nc(-c2ccccc2Cl)no1 (stereo not drawn)	inactive
Cc1ccc(/C=N/NC(=S)Nc2cccc(S(=O)(=O)N(C)C)c2)o1	inactive
O=C(CSc1c2c(nc3ccc(Cl)cc13)CCCC2)NCc1ccco1	-6.85 (active)
O=[N+]([O-])c1cccc(S(=O)(=O)NCc2ccccn2)c1	inactive
COc1ccc(CCNc2cc(N3CCN(C(=O)c4ccccc4OC)CC3)ccc2[N+](=O)[O-])cc1OC	-5.34 (active)
CCOc1cc(/C=C2/N=C(c3ccc(C(C)(C)C)cc3)OC2=O)cc(Cl)c1OS(C)(=O)=O	inactive
O=C(Nc1nnc(-c2ccccc2F)s1)c1ccccc1F	inactive
Cc1cc(=O)oc2cc(NC(=O)C3CC(=O)N(Cc4ccccc4)C3)ccc12 (stereo not drawn)	-7.83 (active)
CCN(C(=O)CSc1nnnn1-c1ccccc1OC)C1CCS(=O)(=O)C1 (stereo not drawn)	inactive

SMILES	B-score
Cc1nn(-c2ccccc2)c(C)c1NC(=O)CCl	inactive
CCc1cc2c(NC3CCCC3)ncnc2s1	inactive
Cc1ccc(N=C2NC(=O)/C(=C/C=C/c3ccco3)S2)cc1C	inactive
Clc1ccc(CSc2nnc3c(n2)[nH]c2ccccc23)cc1	inactive
C[C@@H](NC(=O)[C@@H]1Cc2ccccc2CN1)C(=O)NC1CCCC1	inactive
COc1ccc(-c2cc(C(F)(F)F)nc(SCCC(=O)NCc3ccco3)n2)cc1	inactive
CCOc1ccc(NC(=O)COc2ccc(C(=O)N3CCC(C(N)=O)CC3)cc2OC)cc1	-8.23 (active)
Cc1nnc(SCc2cc(=O)[nH]c(N3CCN(Cc4ccccc4)CC3)n2)s1	inactive
CCOC(=O)C1C(=O)NC(N2CCN(c3ccccc3)CC2)=NC1c1ccco1 (stereo not drawn)	inactive
CN(C)CCNC(=O)Cc1ccc([N+](=O)[O-])cc1	-6.37 (active)
Cc1ccc2cc(CN(c3ccc(C)c(C)c3)S(C)(=O)=O)c(=O)[nH]c2c1	inactive
Cn1cnnc1SCC(=O)NNC(=O)COc1ccc(Br)cc1	inactive
CCOc1ccc(NC(=O)CCNC(=O)c2ccc(Br)cc2)cc1	-4.98 (active)
O=C(NNc1ccccc1Cl)C(O)(c1cccc(C(F)(F)F)c1)c1cccc(C(F)(F)F)c1	inactive
CC1CC(C)CN(C(=O)CCNC(=O)Cn2cnc3ccccc3c2=O)C1 (stereo not drawn)	inactive
O=C(CCn1ccc([N+](=O)[O-])n1)Nc1nccs1	-5.19 (active)
CCCCCCCCCCOC(=O)Cn1c(COc2cccc(OC)c2)[n+](C)c2ccccc21	-13.2 (active)
COc1cc2c(cc1O)C(SC)=NC(C)(C)C2	-5.85 (active)
C/C(=N/O)c1ccc(N2C(=O)C3C4C=CC(C3C2=O)C2C3C(=O)N(c5ccc(/C(C)=N/O)cc5)C(=O)C3C42)cc1 (stereo not drawn)	inactive
O=C(CN1CCSCC1)N/N=C/c1ccc(Cl)cc1	inactive
COc1cc(CN2CCNC(=O)C2CC(=O)NCCc2ncccc2C)cc(OC)c1 (stereo not drawn)	inactive
O=C(Nc1ncccc1O)c1ccc(S(=O)(=O)N2CCCC2)cc1	inactive

SMILES	B-score
Cc1cc(C)cc(NC(=S)NCc2ccc(F)cc2)c1	inactive
C/C(=N\NC(=O)Cc1ccc(Br)cc1)c1cccnc1	inactive
CCc1ccc(Nc2n[n+](-c3ccccc3)c(-c3cccc(Cl)c3Cl)s2)cc1	inactive
COc1cccc(OCCOc2cccc(/C=N/n3cnnc3)c2)c1	inactive
CCOc1ccc2nc(NC(=O)c3cc([N+](=O)[O-])ccc3N3CCOCC3)sc2c1	inactive
COCc1nnc(NC(=O)c2ccc3c(c2)OCO3)s1	-5.8 (active)
CC(C)N(Cc1ccccc1)C(=O)COC(=O)c1ccccc1SCC(=O)N1CCCC1	inactive
CCOC(=O)c1c(NC(=O)CSc2cn(CC)c3ccccc23)sc2c1CCC2	-6.48 (active)
O=C1CCC(C(=O)N2CCCCO2)CN1Cc1cccc(C(F)(F)F)c1 (stereo not drawn)	inactive
CCN(Cc1ccccc1)S(=O)(=O)c1cc(C(=O)O)ccc1OC	inactive
O=c1c2cc(Br)ccc2nc(-c2cccc(Cl)c2)n1O	inactive
COc1ccc(C(=O)NCc2nnc(SCCOc3ccccc3)n2C)cc1	-8.04 (active)
CCOc1ccc(C)cc1S(=O)(=O)NC1CCCCCC1	inactive
CC1(C)Cc2cccc(OCC(=O)NCc3ccccc3)c2O1	inactive
CCN1C(=O)[C@@H]2[C@@H](c3ccc(-c4ccc(OC)cc4)c(OC)c3)N3CCC[C@@]3(C(=O)OC)[C@@H]2C1=O	inactive
CCN(CC(=O)Nc1cc(Cl)ccc1C)C(=O)CSCc1ccc(C)cc1	inactive
O=S(=O)(Nc1ccccc1Cl)c1cccc2nsnc12	inactive
CC1CCC(NC(=O)CN(C)S(=O)(=O)c2ccc3c(c2)c(=O)n(C)c(=O)n3C)CC1 (stereo not drawn)	inactive
CC1(C)Cc2cccc(OCC(=O)N3CCN(c4ccc([N+](=O)[O-])cc4)CC3)c2O1	inactive
CSc1nc2c(c(=O)[nH]1)C(c1cccc(Cl)c1Cl)CC(=O)N2 (stereo not drawn)	inactive

Source: PubChem BioAssay AID588676 (Johns Hopkins Ion Channel Center, 2011)
